Compound activity: PubChem, National Center for Advancing Translational Sciences (NCATS)
TRHR ag – qHTS for Small Molecule Agonists and Allosteric Enhancers of Human TRH Receptor: Primary Screen for Agonists. TRHR cells, calcium flux fluo-8, FDSS agonist mode. activation, % at 2 µM. 0.18% of 360,000 active. AID 493084, 2011; note: 0% is about no effect
Target sequence (P34981 whole entry, looked up): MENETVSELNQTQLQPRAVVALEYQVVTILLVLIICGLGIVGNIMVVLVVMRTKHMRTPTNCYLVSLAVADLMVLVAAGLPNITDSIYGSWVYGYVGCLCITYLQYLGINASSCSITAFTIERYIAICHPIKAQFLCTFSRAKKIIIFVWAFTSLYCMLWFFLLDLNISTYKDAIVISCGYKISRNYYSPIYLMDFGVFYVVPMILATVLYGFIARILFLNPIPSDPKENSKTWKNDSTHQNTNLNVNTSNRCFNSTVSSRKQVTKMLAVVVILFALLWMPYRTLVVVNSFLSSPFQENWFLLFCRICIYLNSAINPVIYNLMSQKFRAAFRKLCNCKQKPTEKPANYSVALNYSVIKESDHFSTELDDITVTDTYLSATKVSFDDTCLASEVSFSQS
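TRHR-expressing cells, plated overnight in medium with 10% serum, were loaded with fluo-8 calcium dye at room temperature. After a 10 s baseline, library compound was pin-added and calcium release was recorded kinetically (ex 480/em 530) as agonist response.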
TRHR enhancer – qHTS for Small Molecule Agonists and Allosteric Enhancers of Human TRH Receptor: Primary Screen for Enhancers; Thyrotropin-releasing hormone receptor (Homo sapiens), P34981; TRHR cells, fluo-8 calcium fluorescence, EC20 TRH enhancement; enhancement, % at 2 µM; 0.66% of 360,000 active; in the data active = enhancement above about 30%; note: 0% is about no effect
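Enhancer read-out: after compound pinning and an initial kinetic agonist-mode read, an EC20 of TRH (10 nM final) was injected and fluo-8 calcium signal (Ex 480/Em 530) followed at 1 s/cycle for 100 cycles in TRHR-expressing cells.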
D1 potentiator – Potentiators of Human D1 Dopamine Receptor: qHTS. HEK293 TREx D1 cells, calcium flux, dopamine EC20 potentiation. D(1A) dopamine receptor (Homo sapiens), P21728. potentiation, % at 10 µM. 0.036% of 360,000 active; in the data active = potentiation above about 30%; note: 0% is about no effect
D1 antagonist – Antagonist of Human D 1 Dopamine Receptor: qHTS | HEK293 TREx D1 cells, calcium flux, dopamine EC80; stronger effect = lower value | activity change, negative = inhibition, % at 10 µM | 3.2% of 360,000 active | AID 504652, 2011; in the data active = activity change below about -30%; note: % is set by controls: 0 for no effect and ±100 for the full control effect
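Using tetracycline-induced force-coupled D1 Hek293 cells and a calcium dye, signals were followed for 180 s after compound, then for 180 s after EC80 dopamine, to detect inhibitors.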
D1 ag – Allosteric Agonists of the Human D1 Dopamine Receptor: qHTS; D(1A) dopamine receptor (Homo sapiens), P21728; HEK293 T-REx D1 cells, calcium flux, agonist mode; activation, % at 2 µM; 1% of 360,000 active; note: 0% is about no effect
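Inducible HEK293 T-REx D1 cells, force-coupled to calcium signalling, were plated at 4000 cells/well with tetracycline and held overnight at 30 C. After no-wash calcium dye loading, compound-evoked calcium rise over 180 s flagged agonists.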
LDHA block – qHTS assay for inhibitors of human lactate dehydrogenase; L-lactate dehydrogenase A chain (Homo sapiens), P00338; purified LDHA, NADH/diaphorase-resazurin fluorescence; stronger effect = lower value; activity change, % (values are at about 110 or 230 µM); 0.15% of 480,000 active; AID 1347041, 2019; in the data active = activity change below about -30%;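 note: plate controls were DMSO wells for no effect and wells without enzyme for full effect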
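Human LDH5 at 2 nM final in Tris HCl pH 7.4 with 0.06 mM NADH and 0.2 mM pyruvate, reacted 5 minutes at room temperature. Remaining NADH coupled via diaphorase/resazurin; resorufin fluorescence read at 0 and 20 minutes, normalized to enzyme-free and DMSO wells.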
An asterisk follows results filed as active; . = no result shown. An excerpt weighted towards active compounds, which were near 3.6% of everything screened. Cut-off read from the data, not from the text of the source, unless noted: active = activation above about 30%; inactive = the rest.

SMILES	TRHR ag	TRHR enhancer	D1 potentiator	D1 antagonist	D1 ag	LDHA block
CCC(=O)NC(=S)Nc1ccccc1OC	0.1	2.1	-4.7	-9.3	0.7	0.1
S=c1[nH]nc(COc2ccccc2)n1/N=C/c1ccncc1	0.1	-3.7	0.5	.	-1.9	-6.1
COc1ccc(Nc2nc(-c3ccccc3)nc3ccccc23)c(OC)c1	0.4	-4.7	-5.4	9.5	3.3	-4.4
COc1cccc(NC(=O)N(Cc2cc3cc(C)cc(C)c3[nH]c2=O)CC2COCCO2)c1 (stereo unspecified)	-1.3	5.1	2.5	-31.7*	-0.4	-1.4
CCN1CCN(C(=O)c2cccc(NC(=O)c3nnc(COc4cc(C)cc(C)c4)s3)c2)CC1	.	.	.	.	.	-5.5
O=C(O)Cc1ccc(NC(=S)NCc2ccco2)cc1	-0.1	-4.6	-2.1	-39.5*	1.2	-7.6
O=C(CSc1ncnc2c1oc1ccccc12)Nc1nc2ccccc2s1	0.7	0.0	4.2	-48.2*	-1.6	-3.9
COc1ccc(/C=C/CN2CCN(CCc3ccccc3)C(CCO)C2)cc1 (stereo unspecified)	0.3	38.6*	-4.5	-0.4	5.7	-3.0
CC(=O)Oc1cccc(N2C(=O)c3cccc4c([N+](=O)[O-])ccc(c34)C2=O)c1	5.1	-4.7	-8.6	-54.1*	3.2	0.3
COc1ccc(NC(=O)CSc2nnnn2-c2ccccc2OC)c(OC)c1	0.1	-1.3	-4.8	-68.4*	7.5	-5.0
CCOc1ccc(NC(=O)Cn2nc(C(=O)O)c3ccccc3c2=O)cc1	.	.	.	.	.	-9.0
CC1CCc2nc(NC(=O)C3CCCO3)sc2C1 (stereo unspecified)	-0.1	-0.9	5.8	7.1	0.7	20.3
COc1ccc(CNC(=O)c2cc(-c3cccs3)nc3ccccc23)c(OC)c1	-1.8	6.0	-0.8	-46.3*	3.9	2.0
COc1ccc(N=Cc2c[nH][nH]c2=O)cc1	-0.1	0.9	-3.2	-33.2*	0.5	3.7
CCOc1ccc(N2C(=O)/C(=C\c3ccc(OC)c(O)c3)S(=O)(=O)C2c2cccc([N+](=O)[O-])c2)cc1 (stereo unspecified)	-1.5	-4.2	-14.7	-73.2*	1.7	-4.5
COc1ccc(CCNc2nc3ccccc3nc2C(=O)OCC(C)C)cc1OC	.	.	.	.	.	9.0
Cc1ccc(-c2csc3ncn(Cc4nc(C(C)C)no4)c(=O)c23)cc1	.	.	.	.	.	9.6
COC(=O)[C@@H]1C[C@@]2(O)[C@H](O)[C@H](O)[C@H](O)C[C@H]2N1CC1CC1	-0.2	-1.2	3.6	-15.4	4.8	-1.3
COc1ccc(Br)cc1CN(C)CC(=O)Nc1ccccc1Cl	0.2	-5.6	-1.6	-8.0	4.5	-1.0
Oc1ccc(NC(=S)Nc2ccccc2)cc1	0.1	4.8	-0.2	-2.7	4.1	4.2
CCC(C)(C)NC(=O)C(c1ccc(OC)cc1)N(Cc1cccs1)C(=O)CCC(=O)Nc1cc(C)on1 (stereo unspecified)	-0.5	-2.7	-9.2	-35.5*	0.2	1.7
CCn1c(CNc2cccc(Cl)c2)nnc1SCC(=O)OC1CCCCC1	-0.6	6.0	-4.5	-43.1*	36.2*	-4.4
COc1cc2nc(/C=C/c3ccc(N(C)C)cc3)sc2cc1SC	85.2*	6.2	35.0*	12.3	553.9*	3.1
COc1ccc(-n2nc([N+](=O)[O-])c(=NCCc3cccc(C)c3)n2O)cc1	-1.9	3.5	2.9	-35.3*	3.5	-5.0
O=[N+]([O-])c1ccc(NC(=S)N2CCN(c3ccccc3)CC2)cc1	0.8	-3.2	-9.6	-40.4*	9.3	-7.5
SMILES	TRHR ag	TRHR enhancer	D1 potentiator	D1 antagonist	D1 ag	LDHA block
CCN1CCc2c(sc(NC(=O)c3ccc(S(=O)(=O)N4CCCC4)cc3)c2C(=O)NC)C1	0.5	3.4	-2.7	-19.2	0.6	-1.7
O=C(Nc1ccc([N+](=O)[O-])cc1)Nc1cnccn1	0.2	-3.0	-9.4	-31.8*	15.7	-2.5
Cc1cc(C#N)ccc1OCc1ccc(C#N)cc1	.	.	.	.	.	-7.5
Cc1cc(C(=O)CN2C(=O)NC3(CCCC3)C2=O)c(C)n1-c1ccc2c(c1)OCO2	-0.2	-3.1	-6.7	-14.5	0.2	5.1
Cc1ccc(C(=O)NCCc2nnc3c(C(F)(F)F)cc(Cl)cn23)o1	-0.2	-22.3	-8.7	-33.2*	-0.2	0.2
CCn1nc(C(=O)NCc2ccco2)c2ccccc2c1=O	.	.	.	.	.	0.8
Cc1[nH]n(C2=NCCS2)c(=O)c1N=Nc1cccc(C(F)(F)F)c1	6.9	-4.6	-4.0	5.3	61.6*	-0.3
CCOC(=O)C1=C(C)N(C2CCCCC2)C(=O)C1(NC(=O)C1CC1)C(F)(F)F (stereo unspecified)	.	.	.	.	.	-6.5
COc1ccc(NC(=O)[C@@]2(CC(=O)O)CC(/C=C/c3ccccc3)=NO2)cc1	1.2	-1.3	-6.5	4.4	0.9	4.2
O=c1c(-c2ccc(Br)cc2)c(C(F)(F)F)oc2cc(O)ccc12	.	.	.	.	.	-1.4
CC(C)c1ccc(NC(=O)C2CC(=O)Nc3nc(N4CCOCC4)nc(N)c32)cc1 (stereo unspecified)	.	.	.	.	.	7.4
Cc1cc(NC(=O)COC(=O)C2(c3cccc(F)c3)CCCC2)no1	.	.	.	.	.	3.3
N#Cc1ccc(C(=O)NC2CCC(C(F)(F)F)CC2)cc1 (stereo unspecified)	.	.	.	.	.	4.7
CCS(=O)(=O)c1ccc2oc(Nc3ccc(Oc4ccccc4)cc3)nc2c1	.	.	.	.	.	2.1
CC(=O)N1CCC(N(C(=O)Nc2ccc(C)c(C)c2)C2CCCC2)CC1	0.4	0.0	-6.0	6.5	1.1	-5.9
CS(=O)(=O)N1CCC(C(=O)Nc2cc(Cl)ccc2Cl)CC1	-0.8	3.9	0.6	2.3	1.4	-2.0
CC(C)(C)OC(=O)N1CCC(c2c(C(=O)NCCN3CCC(Cc4ccccc4)CC3)cnn2-c2ccc(F)cc2)CC1	2.1	3.1	1.6	-9.7	40.1*	1.8
Cc1ccc(OCCn2ccnc2)c(C)c1	-0.4	6.2	-3.8	13.6	1.6	-2.2
CC(C)(C)c1ccc(NC(=O)C2=CC=CN3CCS(=O)(=O)N=C23)cc1	0.2	5.5	0.3	-8.0	2.8	0.7
CCn1c(Oc2ccccc2C)nc2c1c(=O)n(C)c(=O)n2C	-2.0	-3.3	3.0	-4.2	4.5	-0.3
CCOC(=O)CSC(C)C(=O)NCC1CCCCC1 (stereo unspecified)	.	.	.	.	.	7.5
